In PubChem BioAssay AID2501 (Southern Research Specialized Biocontainment Screening …, 2010) one finds IC50 data, which are given here for 64 compounds.

In all, about 2,200 compounds went through this assay and about 1,200 (55%) were called active. No cut-off is given here; in the data, nearly all actives have IC50 up to about 92 µM. So high a share suggests a set chosen from earlier hits. Some of the results follow.

This assay is described as follows: counter assay for TAg ATPase ADP read-out – biochemical, ADP-Hunter, fluorescence, counter-screen (AID 2501).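 For inhibition: higher means more inhibition.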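 Note: purified T antigen ATPase.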 The conditions noted are these: series mostly up to 100 µM.
For the compound `C#CCOCCOCCOCCNc1nc(N2CCN(C(=O)CCCCCCCCCCNC(=O)[C@H](CCCN=C(N)N)n3cc(C[C@@H](C)CC)nn3)CC2)nc(N2CCN(C(=O)CCCCCCCCCCNC(=O)[C@@H]([C@H](C)CC)n3cc(CCCCCN)nn3)CC2)n1`, the IC50 (usually the point on the concentration scale where inhibition reaches its midpoint) is “inactive”.
In the case of `COc1ccc2[nH]c(=O)c(CNc3ccccc3OC)cc2c1`, the IC50 entry is “inactive”.
Turning to `Cc1ccc(NC(=O)COc2ccc(C3SCCS3)cc2)cc1`, the IC50 result is “inactive”.
The value for `COc1ccc2c(=O)c3c(=O)n(Cc4ccco4)c(-c4ccco4)nc3oc2c1` was “inactive”; that for `NNC(=O)c1sc2nc(N3CCOCC3)c3c(c2c1N)CCCC3` was 36.6 µM (active); that for `CC1=C(C(=O)OCC(C)C)C(c2cccs2)NC(=S)N1` (centres undefined) was “inactive”.
Take `CC(C)CC(NC(=O)CC12CC3CC(CC(C3)C1)C2)C(=O)NC1=NCCS1` (centres undefined): the IC50 result was “inactive”.
Turning to `CCOc1c(Br)cc(CNc2ccc(N3CCN(C(C)=O)CC3)cc2)cc1OC`, the IC50 is 7.66 µM (active).
The value for `O=C(O)c1cc(N/N=C/c2cccc3ccccc23)ccc1Cl` was “inactive”; that for `Nc1ccc(O)c2ccccc12` was “inactive”.
The result for `O=C(CCCCl)NC1=NN(c2ccccc2)C(=O)C1` reads 12.6 µM (active); that for `CCc1cc(=O)oc2cc(OCC(N)=O)c(Cl)cc12`, “inactive”; that for `O=[N+]([O-])c1ccc(SCCc2ccncc2)cc1`, “inactive”.
Turning to `Cn1c(=O)c2c([nH]c(=S)n2Cc2ccc(Cl)cc2)n(C)c1=O`, the IC50 is 16 µM (active).
The result for `CCCCN1C(=O)/C(=C(/C#N)C(N)=O)c2ccccc21` reads “inactive”; that for `CC(=O)N1CCN(c2ccc(NCc3cccc4ccccc34)cc2)CC1`, 4.52 µM (active); that for `O=C(COc1ccc2ccccc2c1)Nc1ccc(Cc2ccncc2)cc1`, “inactive”.
The result for `CCN(CC)c1ccc(NC(=O)c2cccnc2)cc1` reads 8.35 µM (active); that for `COCCNC(=S)N/N=C(\C)c1ccc(O)cc1`, 3.77 µM (active).
On to `CCOC(=O)C1(C)C=C(Nc2ccc(O)cc2)C(=O)N1c1ccc(O)cc1` (centres undefined), for which the IC50 was 2.33 µM (active).
In the case of `Cc1cc(/C=N/Nc2ccc([N+](=O)[O-])cn2)c(C)n1-c1ccc(C(=O)O)cc1`, the IC50 result is “inactive”.
Turning to `CN(CCc1cn[nH]c1)Cc1nc(Cc2ccccc2F)no1`, the IC50 entry was “inactive”.
The value for `O=C(CSC1=NS(=O)(=O)c2ccccc21)Nc1ccccc1` was “inactive”; that for `NNC(=O)c1ccc(CN2CCCCC2)o1` was “inactive”; that for `COc1ccccc1-n1c(-c2cc(-c3ccco3)[nH]n2)n[nH]c1=S` was “inactive”.
As to `O=c1cc(-c2ccc(O)cc2)oc2c(C3OCC(O)C(O)C3O)c(O)c(C3OC(CO)C(O)C(O)C3O)c(O)c12` (centres undefined), the IC50 is 17.3 µM (active).
The value for `CC(OC(=O)c1ccccc1C(=O)N(C)c1ccccc1)C(=O)Nc1ccc(C(N)=O)cc1` (centres undefined) was “inactive”.
Turning to `CC(C)(C)OC(=O)N/N=C/c1ccc(N2CCOCC2)s1`, the IC50 is 8.25 µM (active).
As to `CCn1cnc2cc(NCc3cccc(OC)c3O)ccc21`, the IC50 was 3.71 µM (active).
Turning to `COCCNC(=O)Nc1ccc2nc(-c3ccco3)c(-c3ccco3)nc2c1`, the IC50 entry was “inactive”.
The value for `NC(=S)N=Nc1ccc(NN=C(N)N)cc1` was 6.85 µM (active).
In the case of `Cc1ccc(C)c(-c2nc3ccc(N)cc3[nH]2)c1`, the IC50 is 4.86 µM (active).
The value for `Cc1ccccc1/C=C/C(=O)c1ccc([N+](=O)[O-])o1` was “inactive”.
The value for `COc1ccccc1CN1CC(C(=O)NCc2ncccc2C)CCC1=O` (centres undefined) was “inactive”; that for `C/C(CC(=O)Nc1ccc(N(C)C)cc1)=N\NC(=O)c1ccc(Cl)cc1Cl` was 3.99 µM (active); that for `CCNC(=O)COC(=O)/C=C/c1cccc(F)c1` was “inactive”.
The result for `O=C(O)CSCC(=O)Nc1ccc(-c2nc3ccccc3s2)cc1` reads “inactive”; that for `CCCOc1ccccc1/C=C1\SC(N2CCCCC2)=NC1=O`, “inactive”; that for `COc1cc(-c2nc(=S)[nH][nH]2)cc(OC)c1OC`, 10.7 µM (active).
In the case of `Cc1ccc2cc3c(N)[nH]nc3nc2c1`, the IC50 was 6.56 µM (active).
With `CCOC(=O)c1ccc(N/C=C/C(=O)C(C)(C)C)cc1`, the IC50 result is “inactive”.
The value for `CCSS(=O)(=O)c1cccc2cccnc12` was “inactive”; that for `N/C(=N\N=C\c1ccc(O)c(O)c1)c1nonc1N` was 14 µM (active); that for `Cc1cc(/C=N/NC(=O)C(O)(c2ccccc2)c2ccccc2)c(C)n1-c1cccc(C(=O)O)c1` was “inactive”.
In the case of `Cc1sc2nc(CSCC(=O)N(C)CC(=O)Nc3ccc(F)cc3)[nH]c(=O)c2c1C`, the IC50 entry was “inactive”.
In the case of `COc1cc(C=C(C(C)=O)C(C)=O)ccc1O`, the IC50 is 3.76 µM (active).
As for `Cc1ccc(C)n1-c1ccncc1`, the IC50 entry is “inactive”.
Regarding `CC(C)Oc1ccc(C(=O)Nc2ccc(N(C)C)cc2)cc1`, the IC50 was 12.1 µM (active).
The value for `Cc1ccc2c(cnn2C(=O)CCC(=O)NCc2ccccc2Cl)c1` was “inactive”; that for `Cc1cc(F)ccc1S(=O)(=O)N(C(=O)c1ccncc1)c1ccc(OC(=O)c2ccncc2)cc1` was 48.3 µM (active).
As for `Cc1nc2sc(C(c3ccco3)N3CCC(C)CC3)c(O)n2n1` (centres undefined), the IC50 entry is “inactive”.
The result for `CCOC(=O)C1CCN(c2nc(N)c3c(N)nc(SCC(=O)O)cc3c2C#N)CC1` reads “inactive”; that for `Cc1ccc(CNC(=O)/C=C/c2ccc(S(=O)(=O)NCc3ccco3)cc2)cc1`, “inactive”; that for `Oc1ccc2c(c1)oc1cc(O)ccc12`, 4.05 µM (active).
In the case of `COc1cc(/C=c2\sc3n(c2=O)CCCN=3)ccc1O`, the concentration for half-maximal inhibition (IC50) was 4.98 µM (active).
The value for `O=c1oc2ccccc2c2oc3cc(O)c(O)cc3c12` was 8.13 µM (active).
The result for `CCOC(=O)C1(Cc2ccc(Cl)cc2)CCN(C(=O)CCc2ccncc2)CC1` reads “inactive”; that for `S=c1[nH]nc(NCCCN2CCOCC2)s1`, 52.3 µM (active); that for `N#Cc1c(-c2ccco2)c2c([nH]c1=S)CCCC2`, 95.5 µM (active).
In the case of `NC(=O)c1ccsc1NC(=O)C1CCN(S(=O)(=O)c2cccs2)CC1`, the IC50 result was “inactive”.
The value for `CC1=C(C#N)C(=O)N(C2CCS(=O)(=O)C2)C(=O)/C1=C\c1ccco1` (centres undefined) was 82 µM (active); that for `Cc1[nH][nH]c(=O)c1C(c1ccc(-c2cccc(Cl)c2)o1)c1c(C)[nH][nH]c1=O` was “inactive”.
For the compound `C/C=C/c1cc(CN2CCN(c3ccc(OC)cc3)CC2)c(O)c(OC)c1`, the IC50 was 32.1 µM (active).
The result for `O=C1CC(=O)N(Cc2ccco2)C(=O)N1` reads “inactive”.
